Activity calls are given as the source filed them.
Experiments:
[1] = A549 cell viability effects, profiling panel, calcein-AM fluorescence, 48 h, basal (AID 1162); conditions: higher = more signal
[2] = adipocyte viability effects, profiling panel, cell-based, 3T3-L1 adipocytes, calcein-AM fluorescence, 48 h, basal (AID 1163); conditions: 3T3-L1 adipocytes viability, higher = more signal
[3] = HepG2 cell viability effects, profiling panel, calcein-AM fluorescence, 48 h, basal (AID 1164); conditions: higher = more signal
[4] = MM1S cell viability effects, profiling panel, calcein-AM fluorescence, 48 h, basal (AID 1165); conditions: higher = more signal;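 note: viability of MM1S multiple myeloma cells under basal unstimulated conditions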
[5] = basal RPMI8226 viability, no added stimulus, profiling panel, cell-based, calcein-AM fluorescence, 48 h, PK04 Diversity Set (AID 1166); conditions: RPMI8226 myeloma viability, higher = more signal;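 note: cells grown under basal conditions without added stimulus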
[6] = basal HepG2 mitochondrial membrane potential changes, profiling panel, cell-based, JC-1 fluorescence, 24 h, 100 nL compound (AID 1167); conditions: higher = more signal
[7] = basal 3T3-L1 adipocyte mitochondrial potential changes, profiling panel, cell-based, JC-1 fluorescence, 3T3-L1 adipocytes, 24 h, 100 nL compound (AID 1168); conditions: JC-1 mitochondrial fluorescence, higher = more signal, called active from +8 up or from −8 down
[8] = basal RPMI8226 mitochondrial membrane potential changes, profiling panel, cell-based, JC-1 fluorescence, 24 h, 100 nL compound (AID 1169); conditions: RPMI8226 myeloma, JC-1 mitochondrial potential fluorescence, higher = more signal
[9] = basal MM1S mitochondrial membrane potential changes, profiling panel, cell-based, JC-1 fluorescence, 24 h, 100 nL compound (AID 1170); conditions: higher = more signal
[10] = A549 lung cancer cell viability effects, profiling panel, resazurin fluorescence, 24 h, PK04 Diversity Set (AID 1171); conditions: higher = more signal, called active from +8 up or from −8 down
Note: test concentration not given here.

| SMILES | z-score [1] | z-score [2] | z-score [3] | z-score [4] | z-score [5] | z-score [6] | z-score [7] | z-score [8] | z-score [9] | z-score [10] |
| --- | --- | --- | --- | --- | --- | --- | --- | --- | --- | --- |
| CN(C)CCCNC(=O)[C@@]1(c2ccc([N+](=O)[O-])cc2)CC(=O)N(CC23CC4CC(CC(C4)C2)C3)[C@@H]1c1ccc(CO)cc1I | -4.27 | -0.0899 | -5.25 | -3.97 | -4.15 | -2.77 | 1.94 (inactive) | -0.913 | -2.37 | -7.13 (inactive) |
| CCOC(=O)C[C@H]1[C@H](OC(=O)c2ccccc2-c2ccccc2)[C@@H](NC(=O)c2ccc(-c3ccccc3)cc2)c2cc(OCCCO)ccc2N1C(=O)c1ccc2ccccc2n1 | -0.137 | -0.163 | 0.336 | 0.402 | -0.485 | -0.149 | 1.18 (inactive) | 0.0491 | -0.63 | 0.524 (inactive) |
| O=C1c2ccccc2[C@](Cc2ccccc2I)(C(=O)NCC(F)(F)F)[C@H](c2ccc(CO)cc2)N1C1CCCCC1 | 1.77 | 0.515 | 1.02 | -1.75 | -3.92 | 1.3 | 0.238 (inactive) | -0.434 | 0.23 | -0.0818 (inactive) |
| C=CC[C@]1(C(=O)NCCN2CCOCC2)N=C(c2ccc(OCCCO)cc2)O[C@H]1c1ccccc1CN=[N+]=[N-] | 0.779 | 0.885 | 0.187 | 0.81 | -0.221 | 2.76 | 0.0141 (inactive) | -1.08 | -0.244 | 1.2 (inactive) |
| COCCOC(=O)N1C(=O)[C@@]2(c3ccccc31)[C@H](C(=O)N1CCN(c3ncccn3)CC1)[C@H]1C(=O)O[C@H](c3ccccc3)[C@H](c3ccccc3)N1[C@@H]2c1ccc(O)cc1 | -0.337 | 0.176 | 0.102 | -1.41 | -0.441 | 0.745 | -0.107 (inactive) | 0.263 | 0.0963 | 1.19 (inactive) |
| C=CCNC(=O)[C@@H]1[C@H]2C(=O)O[C@H](c3ccccc3)[C@H](c3ccccc3)N2[C@H](c2ccc(O)cc2)[C@@]12C(=O)N(C(=O)OCCOC)c1ccc(C#CC3(O)CCCCCC3)cc12 | 0.0287 | 0.284 | 0.446 | 0.362 | 0.895 | 0.577 | 0.8 (inactive) | 0.244 | -0.432 | 0.395 (inactive) |
| CC(C)N1CC=CC23O[C@@H]4C=CCOC(=O)[C@@H]4[C@H]2C(=O)N(CCCO)[C@@H]3C1=O (stereo not given in full) | 0.555 | 2.67 | -1.01 | 0.34 | -0.258 | -0.4 | 0.253 (inactive) | 0.354 | -1.5 | 0.108 (inactive) |
| COC(=O)[C@@]1(Cc2ccc(OC)cc2)[C@H]2c3cc(C(=O)N(C)C)n(Cc4ccc(Cl)c(C(F)(F)F)c4)c3C[C@H]2CN1C(=O)c1ccccc1 | -0.585 | -0.88 | -0.585 | -1.93 | -2.39 | 0.765 | -0.938 (inactive) | -0.652 | -1.69 | -1.83 (inactive) |
| COCCOC(=O)N1C(=O)[C@@]2(c3cc(C#CC4=CCCCC4)ccc31)[C@H](c1ccc(OCCO)cc1)N1[C@H](c3ccccc3)[C@H](c3ccccc3)OC(=O)[C@H]1[C@@H]2C(=O)N1CCN(c2ncccn2)CC1 | -0.471 | 1.18 | 0.47 | -0.759 | -0.774 | 0.955 | 1.46 (inactive) | -0.333 | -1.01 | 0.468 (inactive) |
| CC(C)(C)N1CC=CC23O[C@@H]4C=CCOC(=O)[C@@H]4[C@H]2C(=O)N(CCCCCCO)[C@@H]3C1=O (stereo not given in full) | -0.127 | -0.739 | -0.165 | 1.53 | 0.0749 | -0.403 | 0.567 (inactive) | 0.799 | -0.112 | -0.0435 (inactive) |
| O=C(NCCCCCNC(=O)/C(Cc1ccccc1)=N/O)OCc1ccccc1 | 1.54 | 0.989 | -0.756 | -0.781 | 0.476 | -0.348 | 0.627 (inactive) | 0.567 | -0.877 | 0.766 (inactive) |
| CN1C(=O)C2C=CC(C(O)c3cccc(O)c3)N(Nc3ccccc3)C2C1=O (stereo not given) | -0.501 | -0.58 | -0.333 | -1.58 | -1.67 | -0.579 | 0.548 (inactive) | -0.419 | -0.179 | 0.0494 (inactive) |
| C=CCOC(=O)[C@H]1[C@@H]2C(=O)O[C@@H](c3ccccc3)[C@@H](c3ccccc3)N2[C@@H](c2ccc(OCCOC(=O)[C@H]3C[C@H]4C(=O)N[C@@H](CCCCNC(C)=O)C(=O)N4[C@H]3c3ccc(O)cc3)cc2)[C@]12C(=O)Nc1ccccc12 | 1.72 | 0.496 | 1.27 | -0.643 | 1.03 | -0.297 | -0.0783 (inactive) | -0.748 | -0.175 | 2.07 (inactive) |
| CC(c1ccccc1)C(O)C1C=CC2C(=O)N(c3ccccc3)C(=O)C2N1Nc1ccc([N+](=O)[O-])cc1 (stereo not given) | -0.898 | -0.755 | 0.204 | 0.48 | -0.129 | -0.411 | -1 (inactive) | -1.03 | -1.44 | 1.07 (inactive) |
| O=c1n(-c2ccccc2)c(=O)n2n1CC(COc1ccccc1)=C([C@H](O)CCc1ccccc1)[C@@H]2CO | -0.0498 | 0.725 | 0.787 | -1.44 | -2.34 | -1.2 | 0.0027 (inactive) | 0.0482 | -1.98 | -0.962 (inactive) |
| O=C(CS)NCCCCCNC(=O)[C@@H]1C[C@@H]2C(=O)N3CCC[C@H]3C(=O)N2[C@@H]1c1cccc(OCCO)c1 | -0.174 | 0.195 | 0.451 | -0.304 | -0.799 | 0.266 | 0.0369 (inactive) | -0.00798 | 0.305 | -0.61 (inactive) |
| C[C@]1(C(=O)NC2CC2)c2ccccc2C(=O)N(Cc2ccccc2)[C@H]1c1ccc(CO)cc1 | 0.395 | 1.51 | -0.577 | 0.855 | -0.655 | 1.66 | 0.195 (inactive) | -0.0462 | 0.263 | 0.54 (inactive) |
| N#Cc1ccc(NN2C(C(O)c3ccc(F)cc3)C=CC3C(=O)N(c4ccccc4)C(=O)C32)cc1 (stereo not given) | -0.518 | -0.877 | 0.211 | -0.453 | -1.33 | -1.58 | -0.311 (inactive) | 0.321 | 0.153 | 0.133 (inactive) |
| C=CCOC(=O)[C@H]1[C@@H]2C(=O)O[C@@H](c3ccccc3)[C@@H](c3ccccc3)N2[C@@H](c2ccc(OCCOC(=O)[C@@H]3C[C@@H]4C(=O)N[C@@H](CCCCN(C)C)C(=O)N4[C@@H]3c3ccc(O)cc3)cc2)[C@]12C(=O)Nc1ccccc12 | -0.0988 | 0.887 | 0.52 | -0.305 | -0.0297 | -2.38 | 0.0411 (inactive) | -0.473 | -0.92 | 0.23 (inactive) |
| O=C(N1CCCCC1)[C@@]1(CCS(=O)(=O)c2ccccc2)COC(c2ccc(OCCCO)cc2)=N1 | 0.606 | -0.609 | 0.299 | -1.03 | 0.0963 | 0.147 | -0.328 (inactive) | -1.13 | -1.16 | 0.327 (inactive) |
| [N-]=[N+]=NCc1ccccc1[C@H]1OC(c2ccc(OCCCO)cc2)=N[C@@]1(CCS(=O)(=O)c1ccccc1)C(=O)N1CCCCC1 | 0.481 | 1.03 | -0.0898 | -0.133 | -0.946 | -0.0617 | 1.04 (inactive) | -1.11 | -1.11 | -0.743 (inactive) |
| COc1ccc(CCN2C(=O)[C@@]3(Cc4ccccc42)c2ccccc2C(=O)N(Cc2ccccc2OC)[C@H]3c2ccc(CO)cc2)cc1 | -0.391 | 0.677 | -0.264 | -1.98 | -0.996 | 0.0826 | 0.16 (inactive) | 0.718 | 0.464 | 0.271 (inactive) |
| C=C(C)[C@@H]1CC=C(C(O)C2C=CC3C(=O)N(c4ccccc4)C(=O)C3N2Nc2ccccc2F)CC1 (stereo not given in full) | -0.644 | -0.466 | 0.27 | -2.18 | 0.123 | -1.05 | -1.74 (inactive) | -0.872 | -0.043 | -0.35 (inactive) |
| C#CCN([C@@H](Cc1ccc(O)cc1)C(=O)OC)[C@@H](/C=C/C1CC1)[C@H](O)Cc1ccccc1 | -3.21 | -0.0073 | -3.12 | -3.28 | -4.06 | -3.58 | -0.0474 (inactive) | -1.2 | -1.58 | -0.2 (inactive) |
| COC(=O)[C@@]1(Cc2ccccc2)[C@H]2c3cc(C(=O)N(C)C)n(CCN4CNCC4=O)c3C[C@H]2CN1C(=O)c1ccccc1 | 0.134 | -0.391 | 0.0701 | 0.0517 | -0.002 | 0.196 | -0.179 (inactive) | -0.874 | 1.46 | 0.293 (inactive) |
| COCCOC(=O)N1C(=O)[C@@]2(c3cc(C#CC4(O)CCCCCC4)ccc31)[C@H](c1ccc(O)cc1)N1[C@H](c3ccccc3)[C@H](c3ccccc3)OC(=O)[C@H]1[C@@H]2C(=O)NC[C@H](O)c1ccccc1 | 0.121 | 0.266 | -0.31 | -1.49 | -3.49 | -2.3 | -1.27 (inactive) | -1.15 | -0.715 | 0.0025 (inactive) |
| COc1ccc([Si](C)(C)[C@@H]2[C@@H](CCO)O[C@]3(C(=O)N(Cc4ccc(N5CCCCC5=O)cc4)c4ccccc43)[C@H]2C)cc1 | 0.108 | -0.686 | -0.347 | -2.8 | -3.05 | 0.714 | 1.25 (inactive) | 0.88 | 0.572 | -1.78 (inactive) |
